Measured values taken from PubChem BioAssay.
Calls of active or inactive are those of the source. Unless noted, how the calls were made is not given here.

Assays:
[1] = anti-His antibody binders, primary screen, artefact control for SMM control protein annotation, biochemical, small-molecule microarray, 635 nm fluorescence (AID 1128); conditions: anti-His Alexa647 antibody binding, higher = more signal;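 further: score merges feature fluorescence with signal-to-noise for each printed compound spot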
[2] = system: Human papillomavirus type 1a E7 protein (residues 1-88); assay: HPV1a E7 small-molecule binders, primary screen, biochemical, small-molecule microarray, residues 1-88, 635 nm (AID 1129); conditions: small-molecule microarray binding, fluorescence 635 nm; higher = more signal
[3] = target: Focal adhesion kinase 1 (Homo sapiens) (UniProt Q05397); assay: small-molecule microarray binders of FAK, primary screen, biochemical, 635/667 nm fluorescence, BSA, DTT (AID 1130); conditions: PTK2 binding, 635 nm fluorescence, higher = more signal;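 further: composite of spot emission at 667 nm and signal to noise over triplicate slides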
Sequence of Focal adhesion kinase 1 (Homo sapiens) (Q05397 whole entry, looked up): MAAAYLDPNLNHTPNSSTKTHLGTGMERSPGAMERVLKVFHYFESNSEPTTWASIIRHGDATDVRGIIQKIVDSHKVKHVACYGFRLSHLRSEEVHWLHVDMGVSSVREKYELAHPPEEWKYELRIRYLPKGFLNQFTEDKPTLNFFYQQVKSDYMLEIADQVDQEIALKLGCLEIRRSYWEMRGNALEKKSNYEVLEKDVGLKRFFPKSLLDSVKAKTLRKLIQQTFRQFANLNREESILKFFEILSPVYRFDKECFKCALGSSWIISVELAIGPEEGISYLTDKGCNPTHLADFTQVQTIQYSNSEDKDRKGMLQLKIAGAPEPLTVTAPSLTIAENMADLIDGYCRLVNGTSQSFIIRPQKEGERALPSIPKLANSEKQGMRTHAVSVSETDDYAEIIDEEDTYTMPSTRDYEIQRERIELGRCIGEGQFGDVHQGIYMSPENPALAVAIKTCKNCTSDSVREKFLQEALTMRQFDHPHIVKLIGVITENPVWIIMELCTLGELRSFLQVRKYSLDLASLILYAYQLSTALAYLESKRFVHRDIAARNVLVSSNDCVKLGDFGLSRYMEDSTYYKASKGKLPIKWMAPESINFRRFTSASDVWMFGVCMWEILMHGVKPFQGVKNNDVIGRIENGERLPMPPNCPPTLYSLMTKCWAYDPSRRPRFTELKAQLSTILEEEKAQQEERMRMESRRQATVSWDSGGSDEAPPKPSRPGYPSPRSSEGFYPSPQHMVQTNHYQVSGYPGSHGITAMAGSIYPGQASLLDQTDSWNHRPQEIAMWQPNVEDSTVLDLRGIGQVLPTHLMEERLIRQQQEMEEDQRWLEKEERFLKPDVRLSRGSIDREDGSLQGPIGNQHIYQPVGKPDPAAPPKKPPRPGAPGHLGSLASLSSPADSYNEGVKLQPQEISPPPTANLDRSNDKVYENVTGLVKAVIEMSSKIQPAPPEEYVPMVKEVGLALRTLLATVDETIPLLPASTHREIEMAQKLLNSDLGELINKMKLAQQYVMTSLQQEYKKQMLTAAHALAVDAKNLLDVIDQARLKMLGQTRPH

[4] = system: Fibrinogen (Alexa647-labelled); assay: fibrinogen binders on compound microarrays, profiling panel, artefact control for SMM control-protein annotation, biochemical, small-molecule microarray, 635/667 nm fluorescence (AID 1131); conditions: fibrinogen-A647 binding fluorescence, higher = more signal;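 further: z-score merges 667 nm fluorescence with per-spot signal-to-noise over triplicate slides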
[5] = target: Follistatin (Homo sapiens) (UniProt P19883); assay: follistatin binders on small-molecule microarrays, primary screen, biochemical, small-molecule microarray, 635/667 nm fluorescence (AID 1132); conditions: FST binding, 635 nm fluorescence, higher = more signal
Sequence of Follistatin (Homo sapiens) (P19883 whole entry, looked up): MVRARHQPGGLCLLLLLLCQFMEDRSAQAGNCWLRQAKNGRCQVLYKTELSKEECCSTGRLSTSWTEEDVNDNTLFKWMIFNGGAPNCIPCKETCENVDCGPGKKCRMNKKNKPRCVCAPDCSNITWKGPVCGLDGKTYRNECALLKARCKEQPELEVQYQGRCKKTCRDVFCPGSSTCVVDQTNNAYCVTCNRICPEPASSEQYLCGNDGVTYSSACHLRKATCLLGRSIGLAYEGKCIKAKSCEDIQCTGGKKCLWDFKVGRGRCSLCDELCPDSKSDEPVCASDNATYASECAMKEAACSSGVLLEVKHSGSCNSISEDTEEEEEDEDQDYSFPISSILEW

[6] = target: Fibroblast growth factor 2 (Homo sapiens) (UniProt P09038); assay: FGF2 binders on small-molecule microarrays, primary screen, biochemical, small-molecule microarray, 635/667 nm fluorescence (AID 1133); conditions: small-molecule microarray binding, FGF2, fluorescence 635/667; higher = more signal
Sequence of Fibroblast growth factor 2 (Homo sapiens) (P09038 whole entry, looked up): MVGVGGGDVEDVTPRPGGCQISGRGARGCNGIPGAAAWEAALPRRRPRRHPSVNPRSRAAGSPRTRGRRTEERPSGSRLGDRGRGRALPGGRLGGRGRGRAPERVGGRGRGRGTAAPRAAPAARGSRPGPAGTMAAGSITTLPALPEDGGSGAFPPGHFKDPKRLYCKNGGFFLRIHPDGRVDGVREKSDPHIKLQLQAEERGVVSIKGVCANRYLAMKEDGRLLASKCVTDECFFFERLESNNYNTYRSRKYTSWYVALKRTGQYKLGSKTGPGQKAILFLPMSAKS

[7] = mitochondrial membrane potential change in A549 cells, profiling panel, cell-based, JC-1 fluorescence, basal, 24 h, 100 nL (AID 1138); conditions: higher = more signal;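 further: A549 lung adenocarcinoma cells under basal conditions with no added stimulus; test concentration not given here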
Lefty1 = Lefty1 binders on small-molecule microarrays, primary screen, biochemical, small-molecule microarray, 635/667 nm fluorescence (AID 1139); conditions: small-molecule microarray binding, fluorescence 635/667; higher = more signal
[8] = system: wheat germ agglutinin (Triticum aestivum), Alexa647-labelled; assay: wheat germ agglutinin binders on compound microarrays, profiling panel, artefact control for SMM control-protein annotation, biochemical, small-molecule microarray, 635/667 nm fluorescence (AID 1140); conditions: WGA-A647 binding, 635 nm fluorescence, higher = more signal;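 further: score merges 667 nm feature emission with signal to noise over triplicate slides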
[9] = target: Luciferin 4-monooxygenase (Photinus pyralis) (UniProt P08659); assay: firefly luciferase enzyme inhibitors, primary screen, biochemical, luminescence, purified enzyme, 2006 set (AID 1141); conditions: SteadyGlo luminescence, 30 min, higher = more signal, called active from +8 up or from −8 down;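 further: cell-free assay with purified firefly luciferase at 100 ng per well in PBS; test concentration not given here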
Sequence of Luciferin 4-monooxygenase (Photinus pyralis) (P08659 whole entry, looked up): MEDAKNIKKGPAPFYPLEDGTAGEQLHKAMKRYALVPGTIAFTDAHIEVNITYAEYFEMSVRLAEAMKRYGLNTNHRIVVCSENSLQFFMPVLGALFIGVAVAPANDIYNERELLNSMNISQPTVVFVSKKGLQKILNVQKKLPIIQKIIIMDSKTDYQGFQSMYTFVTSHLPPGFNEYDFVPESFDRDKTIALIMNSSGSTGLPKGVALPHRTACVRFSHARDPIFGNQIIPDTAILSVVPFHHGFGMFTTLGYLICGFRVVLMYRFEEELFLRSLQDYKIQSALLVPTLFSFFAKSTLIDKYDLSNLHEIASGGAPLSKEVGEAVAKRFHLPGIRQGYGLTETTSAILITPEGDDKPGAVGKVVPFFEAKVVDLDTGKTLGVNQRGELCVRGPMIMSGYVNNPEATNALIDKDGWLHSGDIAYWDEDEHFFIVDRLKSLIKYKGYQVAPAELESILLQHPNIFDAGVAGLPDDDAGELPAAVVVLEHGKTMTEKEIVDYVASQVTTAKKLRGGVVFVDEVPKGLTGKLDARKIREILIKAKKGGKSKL

[10] = system: Wnt5a (protein binding on small-molecule microarray); assay: Wnt5a binders on small-molecule microarray, primary screen, biophysical, 635/667 nm fluorescence (AID 1142); conditions: 635 nm fluorescence, higher = more signal;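 further: fluorescence read at 667 nm with signal to noise per printed feature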
[11] = cell viability in Huh7 cells, primary screen, cytotoxicity control for HCV replication inhibitor project, CellTiter-Glo luminescence, basal, 48 h (AID 1143); conditions: Huh7 HCV replicon, higher = more signal, called active from +8 up or from −8 down;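 further: Huh7 hepatoma cells carrying a hepatitis C replication reporter with no stimulus; test concentration not given here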
[12] = P. aeruginosa biofilm formation inhibitors, primary screen, PAO1 strain, BacTiter-Glo luminescence, LB-PBS (AID 1144); conditions: 12 h, higher = more signal
[13] = CREB reporter modulators without forskolin, primary screen, cell-based, PC12, CRE-LacZ reporter, unstimulated (AID 1145); conditions: no forskolin, luminescence, 4.5 h, higher = more signal, called active from +8 up or from −8 down
[14] = CREB reporter modulators under forskolin, primary screen, cell-based, PC12, CRE-LacZ reporter, forskolin-stimulated (AID 1146); conditions: luminescence, 4.5 h, higher = more signal, called active from +8 up or from −8 down;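 further: PC12 cells with 6xCRE LacZ reporter stimulated by forskolin 10 µM; beta-galactosidase reporter signal reflecting CREB driven transcription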
[15] = target: Streptavidin (Streptomyces avidinii) (UniProt P22629); assay: streptavidin binders on small-molecule microarray, primary screen, artefact control for SMM compound annotation, biophysical, 635/667 nm fluorescence (AID 1147); conditions: streptavidin binding, higher = more signal;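 further: signal reflects streptavidin binding to arrayed compounds as a control protein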
Sequence of Streptavidin (Streptomyces avidinii) (P22629 whole entry, looked up): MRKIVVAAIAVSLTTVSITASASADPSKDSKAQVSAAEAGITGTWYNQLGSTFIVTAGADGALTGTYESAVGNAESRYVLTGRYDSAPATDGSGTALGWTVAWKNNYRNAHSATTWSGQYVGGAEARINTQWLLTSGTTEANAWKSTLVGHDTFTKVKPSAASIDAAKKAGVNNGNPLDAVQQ

[16] = small-molecule binders of probe aInhba, primary screen, biochemical, small-molecule microarray, 635/667 nm fluorescence (AID 1148); conditions: higher = more signal;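 further: score merges 667nm spot fluorescence with signal-to-noise for antibody binding to printed compounds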
Torsin-1A (Homo sapiens) [17] = target: Torsin-1A (Homo sapiens) (UniProt O14656); assay: torsin A binders from cell lysate, primary screen, small-molecule microarray, wild-type, 635/667 nm (AID 1149); conditions: COS7 hTOR1A-WT lysate, 635 nm fluorescence, higher = more signal
Sequence of Torsin-1A (Homo sapiens) (O14656 whole entry, looked up): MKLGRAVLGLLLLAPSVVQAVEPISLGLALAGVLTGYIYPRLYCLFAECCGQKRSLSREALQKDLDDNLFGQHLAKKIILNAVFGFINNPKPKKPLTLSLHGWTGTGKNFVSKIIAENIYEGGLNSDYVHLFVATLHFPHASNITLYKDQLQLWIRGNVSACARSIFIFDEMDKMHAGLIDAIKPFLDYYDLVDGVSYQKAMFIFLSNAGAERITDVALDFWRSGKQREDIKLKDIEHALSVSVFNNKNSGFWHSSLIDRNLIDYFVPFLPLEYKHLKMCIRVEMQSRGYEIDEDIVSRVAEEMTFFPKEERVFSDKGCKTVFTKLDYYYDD

Torsin-1A (Homo sapiens) [18] = target: Torsin-1A (Homo sapiens) (UniProt O14656); assay: small-molecule binders of mutant TOR1A in lysate, primary screen, cell lysate, small-molecule microarray, COS7 lysate, 635/667 nm fluorescence (AID 1150); conditions: COS7 hTOR1A mutant lysate, 635 nm fluorescence, higher = more signal;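 further: score pools 667 nm emission and signal to noise measuring lysate protein binding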
[19] = system: Sonic hedgehog protein (Shh); assay: small-molecule binders of Shh protein, primary screen, biochemical, small-molecule microarray, 635/667 nm fluorescence (AID 1151); conditions: small-molecule microarray binding, 635 nm fluorescence; higher = more signal;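 further: Shh protein binding to compounds spotted on small-molecule microarray slides; score combines spot fluorescence intensity with signal-to-noise across triplicate slides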

Compound	composite z-score [1]	composite z-score [2]	composite z-score [3]	composite z-score [4]	composite z-score [5]	composite z-score [6]	z-score [7]	composite z-score (Lefty1)	composite z-score [8]	z-score [9]	composite z-score [10]	z-score [11]	z-score [12]	z-score [13]	z-score [14]	composite z-score [15]	composite z-score [16]	composite z-score (Torsin-1A (Homo sapiens) [17])	composite z-score (Torsin-1A (Homo sapiens) [18])	composite z-score [19]
C=C(CCCC)/C(=C/C[C@@H](OC(=O)c1ccncc1)c1ccccc1OCCO)c1cnc2ccccc2c1	0.433	1.12	0.0585	0.963	1.44	1.43	1.34	1.61	1.17	-0.514 (inactive)	0.944	-2.5 (inactive)	0.207 (inactive)	10.3 (active)	0.689 (inactive)	1.16	0.11	0.49	-0.239	2.17
Cc1cc(C)c(C(O)C2C=CC3C(=O)NC(=O)C3N2Nc2ccc(Cl)cc2Cl)c(C)c1 (stereo not given)	1.37	1.22	0.941	0.966	1.08	0.752	-0.318	-0.0986	1.19	-1.43 (inactive)	0.0976	-0.943 (inactive)	-0.882 (inactive)	-0.329 (inactive)	-0.496 (inactive)	1.64	0.249	0.148	0.697	-0.684
COCCOC(=O)N1C(=O)[C@@]2(c3cc(C#CC4=CCCCC4)ccc31)[C@H](C(N)=O)[C@H]1C(=O)O[C@H](c3ccccc3)[C@H](c3ccccc3)N1[C@@H]2c1ccccc1OCCO	1.34	1.21	0.143	0.939	1.31	1.42	-1.89	0.943	1.05	-0.591 (inactive)	0.183	-6.52 (inactive)	-0.413 (inactive)	-0.333 (inactive)	-0.855 (inactive)	0.483	0.147	0.38	1.41	1.08
O=C1NC(=O)C2C1C=CC(C(O)c1c(F)cccc1Cl)N2Nc1ccc(Cl)cc1Cl (stereo not given)	1.23	1.2	1.6	0.296	-0.0649	-0.891	-1.15	-0.507	1.31	0.231 (inactive)	0.275	-1.37 (inactive)	-0.159 (inactive)	0.632 (inactive)	-0.524 (inactive)	1.23	0.414	0.465	1.27	-0.854
C=CCC(OC(C)=O)[C@@H]1[C@@H](N(Cc2cccc3ccccc23)C(=O)c2cccc3ccccc23)c2cc(OCCCO)ccc2N1C(=O)c1ccc(-c2ccccc2)cc1 (stereo not given in full)	-0.123	-0.14	0.0614	0.643	0.693	0.497	-0.338	0.0548	0.0915	0.337 (inactive)	-0.0964	-1.56 (inactive)	1.21 (inactive)	-0.113 (inactive)	1.24 (inactive)	0.116	0.0543	-0.104	0.292	0.556
C=C(COC)/C(=C/C[C@H](OC(C)=O)c1ccc(OCCO)cc1)c1cc(C(=O)OC)ccc1OC	0.544	1.07	0.514	0.436	1.35	1.67	2.8	1.66	0.395	-1.71 (inactive)	0.39	-0.519 (inactive)	-0.339 (inactive)	13.8 (active)	0.696 (inactive)	-0.313	0.0566	2.01	0.524	1.92
O=C1O[C@H](c2ccccc2)[C@H](c2ccccc2)N2[C@H]1[C@@H](C(=O)O)[C@]1(C(=O)Nc3ccc(C#CC4=CCCCC4)cc31)[C@H]2c1ccc(O)cc1	0.687	0.394	0.0304	0.987	1.35	0.392	-2.35	0.841	0.362	-2.89 (inactive)	0.423	-0.53 (inactive)	0.608 (inactive)	1.72 (inactive)	0.945 (inactive)	-0.0343	-0.157	-0.107	0.298	1.22
C=C(/C(=C/C[C@@H](OC(C)=O)c1cccc(OCCO)c1)c1cc(C(=O)OC)ccc1OC)C(C)C	-0.422	0.238	0.543	-0.75	1.12	1.39	0.834	1.16	0.743	0.0406 (inactive)	0.148	-1.38 (inactive)	-0.251 (inactive)	3.49 (inactive)	0.32 (inactive)	-0.19	-0.152	0.875	1.36	1.73
CC1CC/C=C\[C@H]2OC34C=CCN(C(C)C)C(=O)[C@H]3N(CCCCCCO)C(=O)[C@@H]4C2C(=O)O1 (stereo not given in full)	-0.641	-1.09	-0.278	-1.25	-0.583	-1.09	0.378	-0.547	-0.451	-3.19 (inactive)	-0.574	-0.183 (inactive)	-1.31 (inactive)	-0.342 (inactive)	-0.816 (inactive)	-0.931	-0.323	-1.83	-1.19	-0.159
COCCOC(=O)N1C(=O)[C@@]2(c3cc(C#CCC(C(=O)OC)C(=O)OC)ccc31)[C@H](C(=O)N1CCc3cc(OC)c(OC)cc3C1)[C@H]1C(=O)O[C@H](c3ccccc3)[C@H](c3ccccc3)N1[C@@H]2c1ccc(OCCO)cc1	2.19	1.2	0.497	0.783	1.31	1.45	-1.04	1.02	0.519	-1.25 (inactive)	0.587	-0.0887 (inactive)	-0.442 (inactive)	0.0653 (inactive)	-0.333 (inactive)	0.523	0.19	0.817	0.914	1.73
